Data: PubChem BioAssay AID651551 (Sanford-Burnham Center for Chemical Genomics, 2012)

The compounds below were run against PEG-3 (UniProt Q6IN02) (assay: GAPDH versus PEG-3 reporter suppression – cell-based, luminescence, counter-screen for PEG-3 promoter inhibitor project, SAR follow-up (AID 651551)). Settings: HeLa PEG-Prom / GAPDH luciferase reporter, 6 or 24 h, run 2, 24 h; at 99 µM (top of the series).
For `Cc1nc(NC(=O)c2ccccc2)sc1-c1csc(Nc2ccccc2)n1`, the inhibition % (higher = more inhibition) was 63.3%. `O=C(Nc1nccs1)c1nn(-c2ccccc2)c(=O)c2ccccc12` gave an inhibition % (higher = more inhibition) of 49.2%. For `COCCCNC(=O)c1ccc(Cn2c(=O)c3ccccc3n(Cc3ccccc3C#N)c2=O)cc1`, the inhibition % (higher = more inhibition) was 54.9%. `CCn1nc(C(=O)Nc2nc(-c3ccccn3)cs2)c2ccccc2c1=O` gave an inhibition % (higher = more inhibition) of 53.3%. With `Cc1ccc(Cl)cc1Nc1nc(-c2sc(NC(=O)c3ccco3)nc2C)cs1` the inhibition % (higher = more inhibition) was 1.6%. `CCn1cc(C(=O)NCc2ccco2)c(=O)c2cc(S(=O)(=O)N3CCCC3)ccc21` showed an inhibition % (higher = more inhibition) of 24%. In the case of `Cc1cc(NC(=O)c2ccccc2)n(-c2nc3ccccc3n2C)n1`, the inhibition % (higher = more inhibition) is reported as 12.8%. With `Cc1nc(NC(=O)c2ccccc2)sc1-c1csc(Nc2cccc(Cl)c2C)n1` the inhibition % (higher = more inhibition) was -15.2%. Compound `COc1ccccc1Nc1nc(-c2sc(NC(=O)c3ccco3)nc2C)cs1` has an inhibition % (higher = more inhibition) of 10%. Work on `COc1ccc(-n2nc(C(=O)NCC(=O)Nc3cccc(OC)c3)c3ccccc3c2=O)cc1` yielded an inhibition % (higher = more inhibition) of 21.2%. Work on `CCCn1nc(C(=O)Nc2nc(-c3ccncc3)cs2)c2ccccc2c1=O` yielded an inhibition % (higher = more inhibition) of 40.8%. Work on `Cc1cc(NC(=O)c2ccccc2C(F)(F)F)n(-c2nc3ccccc3[nH]2)n1` yielded an inhibition % (higher = more inhibition) of 91.9%. In the case of `COc1ccc(Cl)cc1Nc1nc(-c2sc(NC(=O)c3ccccc3)nc2C)cs1`, the inhibition % (higher = more inhibition) is reported as 76.3%. In the case of `Cc1cc(NC(=O)c2cccc(C)c2C)n(-c2nc3ccccc3[nH]2)n1`, the inhibition % (higher = more inhibition) is reported as 24%. For `COc1ccc(-n2nc(C(=O)NCC(=O)Nc3ccc(OC)c(OC)c3)c3ccccc3c2=O)cc1`, the inhibition % (higher = more inhibition) was 35.2%. `CCCn1nc(C(=O)Nc2nc3ccccc3s2)c2ccccc2c1=O` was tested, and the inhibition % (higher = more inhibition) was 18.4%. For `COc1ccc(-n2nc(C(=O)NCC(=O)Nc3cc(OC)c(OC)c(OC)c3)c3ccccc3c2=O)cc1OC`, the inhibition % (higher = more inhibition) was 40.8%. With `O=C(Nc1nc2ccccc2s1)c1nn(-c2ccccc2)c(=O)c2ccccc12` the inhibition % (higher = more inhibition) was -4.01%. For `Cc1cc(NC(=O)c2ccccc2)n(-c2nc3ccccc3[nH]2)n1`, the inhibition % (higher = more inhibition) was -13.6%. For `O=C(Nc1nc(-c2ccccc2)cs1)c1nn(-c2ccccc2)c(=O)c2ccccc12`, the inhibition % (higher = more inhibition) was 21.2%. Work on `Cc1nc(NC(=O)c2ccccc2)sc1-c1csc(Nc2ccccc2Cl)n1` yielded an inhibition % (higher = more inhibition) of -54.5%. With `CCCn1nc(C(=O)Nc2nc(-c3ccccn3)cs2)c2ccccc2c1=O` the inhibition % (higher = more inhibition) was 44.6%. `Cc1cc(NC(=O)c2ccccc2C)n(-c2nc3ccccc3[nH]2)n1` gave an inhibition % (higher = more inhibition) of 11.5%.
